The list is not random: actives were taken first. Their share in the collection is about 5.1%.
KCC2 mod: modulators of human KCC2 chloride dependent transport | KCC2 cells, thallium flux FluoZin-2 fluorescence | B-score of Tl+ flux slope (higher = more flux/activation; lower = inhibition) at 10 µM | Q9H2X9 | actives 2.2% (n = 190,000);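 active = thallium flux slope and its plate-corrected score both differing from the plate sample mean at a set confidence after two filtering rounds, in either direction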;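 note: slope of fluorescence scaled to starting intensity during 10 to 20 s after thallium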
ROMK mod: modulates human ROMK potassium channel activity; P48048; Tet-inducible ROMK, thallium flux fluorescence; actives lie on both sides; B-score at 10 µM; actives 2% (n = 130,000); AID 1918;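 active = signal ratio slope over the read window, or its plate-corrected B-score, at least 3 SD from the plate mean, either direction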;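 note: B-score of the F/F0 ratio slope over 7 to 12 s after thallium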
RAM network inh: inhibitors of the yeast RAM network; S. cerevisiae dse1pr::URA3 reporter, 5-FOA growth OD615, 2 d; analog-sensitive cbk1-as2 kinase mutant strain; inhibition, % at 50 µM; actives 1.8% (n = 190,000); AID 868;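 active = inhibition above a set limit, 3 SD over mean compound inhibition, cut at about 8.4% in these data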;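 note: 0% = DMSO-only wells with no growth and 100% = 10 µM 1-NA-PP1 full growth; inhibition rescues growth on 5-FOA so higher OD means more RAM inhibition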
S1P3 antag: antagonists of human S1P3 receptor; Q99500; CHO S1P3 NFAT-BLA reporter, FRET fluorescence, antagonist mode; inhibition, % at 4.98 µM; actives 0.27% (n = 170,000); AID 485;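 active = inhibition above the plate cutoff, the mean inhibition of test wells on that plate plus 3 SD, cut at about 28% in these data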;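 note: cells challenged with S1P at its EC80 of 0.8 µM; blue over green emission ratio from cleaved BLA substrate after 4 h stimulation; 0% = S1P-stimulated wells and 100% = unstimulated DMSO-only wells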
Target sequence (Q99500 whole entry, looked up): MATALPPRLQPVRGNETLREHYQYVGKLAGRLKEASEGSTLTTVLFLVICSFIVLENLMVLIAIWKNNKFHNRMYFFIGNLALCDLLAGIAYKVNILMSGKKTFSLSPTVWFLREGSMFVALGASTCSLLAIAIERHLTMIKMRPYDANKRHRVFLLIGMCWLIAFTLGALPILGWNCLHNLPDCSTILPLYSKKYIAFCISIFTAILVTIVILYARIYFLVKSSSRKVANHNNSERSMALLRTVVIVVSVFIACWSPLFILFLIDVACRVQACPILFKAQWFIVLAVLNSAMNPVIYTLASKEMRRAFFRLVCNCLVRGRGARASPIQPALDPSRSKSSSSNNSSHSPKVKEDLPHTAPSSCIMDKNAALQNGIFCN
S1P4 antagonist: blocks the human S1P4 receptor. S1P4-expressing cells, antagonist mode, reporter read-out. O95977. actives 0.26% (n = 220,000). inhibition, % at 4.98 µM; in the data active = inhibition above about 29%;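 note: 0% = wells stimulated with agonist and 100% = vehicle wells without agonist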
Target sequence (O95977 whole entry, looked up): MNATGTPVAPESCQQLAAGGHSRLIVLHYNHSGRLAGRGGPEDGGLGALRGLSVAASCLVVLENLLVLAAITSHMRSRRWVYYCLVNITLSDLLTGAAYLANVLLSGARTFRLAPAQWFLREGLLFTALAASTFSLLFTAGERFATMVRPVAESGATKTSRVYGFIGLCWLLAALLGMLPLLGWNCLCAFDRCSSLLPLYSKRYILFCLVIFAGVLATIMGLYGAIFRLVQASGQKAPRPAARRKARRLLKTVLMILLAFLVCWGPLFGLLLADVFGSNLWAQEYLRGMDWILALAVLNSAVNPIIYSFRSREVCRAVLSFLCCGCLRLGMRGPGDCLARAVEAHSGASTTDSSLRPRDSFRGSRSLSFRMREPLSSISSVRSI
S1P4 agonist: activates the human S1P4 receptor. activation, % at 4.98 µM. actives 0.35% (n = 220,000). AID 1509. O95977. S1P4-expressing cell line, agonist reporter assay; in the data active = activation above about 11%;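 note: 0% = DMSO vehicle and 100% = reference agonist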
KCC2 sec1: KCC2 (human) modulation, secondary assay. normalised thallium flux (F/F0 slope) at 10 µM. actives 15% (n = 3,700). HEK293-KCC2, thallium flux, FluoZin2 fluorescence; hits give high values. shares compounds with KCC2 mod;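 active = thallium flux slope above the same plate's solvent-only control mean plus 3 SD; inconclusive = the two replicate wells disagree; inactive = no significant difference from solvent-only control wells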
KCC2 bumet counter: bumetanide-insensitive thallium flux in KCC2 cells with ouabain, counter-screen | actives 49% (n = 3,700) | shares compounds with KCC2 mod | HEK293-KCC2 + bumetanide/ouabain, thallium flux FluoZin2; hits give high values | normalized thallium flux at 10 µM;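 active = thallium entry rate above the same plate's blocked-transporter control wells by more than 3 SD; inconclusive = the two repeat wells disagree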;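 note: raw slope of fluorescence over initial fluorescence between 10 and 20 s after thallium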
KCC2 secondary2: confirmation of human KCC2 transport modulators. normalized thallium flux at 10 µM. shares compounds with KCC2 mod. HEK293-KCC2, thallium flux FluoZin2 fluorescence; actives lie on both sides; F/F0 rise rate, 10–20 s post-thallium. actives 23% (n = 3,700);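 active = thallium flux slope more than 3 SD above or below the plate's solvent-only control mean, mostly below; inconclusive = the two repeat wells disagreed; inactive = no significant shift from solvent-only controls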;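 note: raw slope with 0.1% DMSO as baseline and bumetanide as block control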
HEK293 Tl flux: counter-screen for KCC2 modulators: effect in parental HEK293 cells; shares compounds with KCC2 mod; thallium flux FluoZin2, ouabain; baseline-ratio fluorescence slope, 10–20 s after thallium; thallium flux rate (normalised fluorescence) at 10 µM; actives 46% (n = 3,700);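 active = thallium flux rate significantly above the same plate's solvent-only control wells, beyond their mean plus 3 SD; inconclusive = the two replicate wells gave conflicting results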
KCC2 retest ouab: modulates human KCC2 on retest with ouabain; HEK293-KCC2, thallium flux FluoZin2 fluorescence; bidirectional: low = inhibitor, high = activator; actives 48% (n = 3,700); AID 1717; raw Tl+ flux slope (below DMSO = inhibition, above = activation) at 10 µM; shares compounds with KCC2 mod;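 active = thallium flux slope beyond 3 SD from same-plate DMSO control mean in most replicates, usually higher, sometimes lower; inconclusive = repeat tests gave conflicting results; inactive = no significant difference from controls in most replicates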;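 note: slope of initial-normalized fluorescence between seconds 10 and 20 after thallium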
HEK293 Tl flux2: parental HEK flux effect, counter-screen 2. shares compounds with KCC2 mod. thallium flux slope at 10 µM. HEK293 parental, thallium flux FluoZin-2 fluorescence slope. AID 1718. actives 33% (n = 3,700);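 active = thallium flux slope above the same plate's solvent-control mean plus 3 SD in both duplicate wells; inconclusive = duplicate wells that disagreed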;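 note: run without ouabain in cells lacking the KCC2 cotransporter; slope of fluorescence scaled to its starting value between 10 and 20 s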
The depositor's hits bear a star; ? = inconclusive; . = no result shown.

SMILES | KCC2 mod | ROMK mod | RAM network inh | S1P3 antag | S1P4 antagonist | S1P4 agonist | KCC2 sec1 | KCC2 bumet counter | KCC2 secondary2 | HEK293 Tl flux | KCC2 retest ouab | HEK293 Tl flux2
Cc1ccc(NCc2nnc(SCC(=O)NCc3ccco3)n2CC2CCCO2)c(C)c1 (stereo unspecified) | 0.655 | 0.0349 | 1.8 | 11.7 | -6.2 | 1.2 | . | . | . | . | . | .
C=CCn1c(CCNC(=O)c2cccs2)nnc1SCC(=O)c1ccc(Cl)cc1 | -0.0781 | -1.15 | 0.8 | . | -2.9 | 0.1 | . | . | . | . | . | .
COc1ccc(N2CCN(C(c3cccc(OC)c3OC)c3nnnn3C3CCCC3)CC2)cc1 (stereo unspecified) | -0.499 | . | 0.4 | -6.0 | 7.5 | -1.8 | . | . | . | . | . | .
CCN(CC)Cc1c(O)ccc2c(C)c(CC(=O)OC)c(=O)oc12 | . | 0.177 | 0.8 | . | 5.2 | 1.8 | 0.00733 | ? | 0.033 | 0.00767 | 0.0194 | 0.0117
O=C(CN1C(=O)NC2(CCCC2)C1=O)Nc1nc(-c2ccc(F)cc2)cs1 | -6.59* | . | 4.3 | -6.1 | -3.4 | 0.4 | 0.00918 | 0.00658 | 0.0273* | 0.00749 | 0.0136* | 0.0104
Clc1ccccc1C(c1ccccc1)(c1ccccc1)n1ccnc1 | -4.27* | -1.15 | -1.5 | -9.9 | -6.0 | -2.1 | 0.00949 | 0.00543 | 0.0325 | 0.00571* | 0.0193 | 0.0101
CCC1(c2ccccc2)NC(=S)N(c2ccc(C)cc2)N1 (stereo unspecified) | 77.5* | 0.646 | 0.1 | -0.8 | -4.3 | -0.6 | 0.0306* | 0.0999* | 0.0728* | 0.093* | 0.092* | 0.0906*
CC(=O)Nc1ccc2c(c1)nc1n2CCN(C2CCCCC2)C1 | 0.0601 | -0.202 | 0.6 | -10.1 | -17.0 | -0.4 | . | . | . | . | . | .
C=CCSc1n[nH]c2nc3c(c(=O)n12)C1(CCCC1)Cc1ccccc1-3 | . | . | 1.8 | . | -16.4 | -0.4 | 0.00818 | ? | 0.0343 | ? | 0.0186 | 0.0105
CC1(C)NC(=O)N(CC(=O)Nc2nc(-c3ccc(F)cc3)cs2)C1=O | -4.91* | -1.6 | 4.8 | . | 0.5 | -1.9 | 0.00611 | 0.0069 | 0.0244* | 0.00741 | 0.0126* | ?
COc1cc(-c2c(C#N)c(N)nc3c2CCCC3)ccc1O | -0.982 | . | 3.5 | -5.8 | -10.0 | 0.7 | . | . | . | . | . | .
CCCCC(NC(C)=O)c1nc2ccccc2n1CCCC (stereo unspecified) | 5.95* | . | -0.7 | . | 5.7 | -1.6 | 0.0056 | 0.00414 | 0.0291 | ? | 0.0188 | 0.00979
Cn1cc(CNC(=O)c2cc(-c3ccccc3)nc3ccc(Br)cc23)cn1 | 0.791 | -0.0803 | 3.5 | -6.3 | -8.5 | 0.8 | . | . | . | . | . | .
Cc1ccc(OCCC(=O)OCC(=O)N2c3ccccc3CC2C)cc1 (stereo unspecified) | -5.12* | . | 2.9 | -11.6 | -6.7 | -0.9 | 0.0077 | 0.00485 | 0.0246* | 0.00724 | 0.0168* | 0.00959
CCn1c(O)c(N=NC(=O)c2cccs2)c2ccccc21 | 8.79* | -0.404 | 1.8 | -5.0 | -11.7 | 1.1 | ? | 0.0285* | 0.0319 | 0.0135* | 0.0269* | 0.0115*
CC(C)c1ccc(-c2csc(NC(=O)c3cccs3)c2C(=O)O)cc1 | 20.4* | 1.64 | 1.5 | -10.1 | 0.4 | -1.5 | 0.00717 | 0.0451* | 0.0273* | 0.0214* | ? | ?
CCOC(=O)c1nnn2c1nc(Nc1cccc(C(F)(F)F)c1)c1ccccc12 | -0.163 | -0.324 | . | -17.6 | 2.0 | 1.2 | . | . | . | . | . | .
O=C(c1ccc2ccccc2c1)C1CCCN(C(=O)c2noc3c2CCCC3)C1 (stereo unspecified) | -1.58 | -1.37 | 4.7 | -33.9 | -7.8 | 0.7 | . | . | . | . | . | .
Cc1ccc(C)c(/C=C/C(=O)c2ccccc(=O)c2O)c1 | 40.4* | -2.07 | 1.3 | 7.1 | -4.7 | 1.0 | 0.00614 | 0.067* | 0.0607* | 0.0623* | 0.0618* | 0.0513*
COc1ccc(/C=N/Nc2nnc(Cc3ccc(OC)c(OC)c3)c(=O)[nH]2)cc1 | 0.42 | . | 4.2 | -20.9 | -1.1 | -0.1 | . | . | . | . | . | .
C=CCn1c(Cc2cccs2)nnc1SCC(=O)c1ccc(F)cc1 | -4.07* | . | -0.7 | -3.9 | -1.5 | 0.0 | 0.00681 | 0.00419 | 0.0262 | 0.00564 | 0.0149* | 0.00884
CCOc1ccc(OCC(=O)Nc2ccc(OC)cc2[N+](=O)[O-])cc1 | 1.14 | 0.288 | 3.9 | -21.6 | -2.5 | -2.4 | . | . | . | . | . | .
O=C(O)CSc1nc2c(cnn2-c2ccccc2)c(=O)n1-c1ccc(Br)cc1 | -5.57* | 1.71 | 4.8 | -3.8 | 2.8 | -0.6 | 0.00549 | 0.0045 | 0.0217* | ? | 0.0112* | 0.00969
N=c1c2c(-c3ccccc3)c(-c3ccccc3)n(Cc3ccco3)c2ncn1Cc1ccco1 | -0.883 | . | -0.7 | 39.8 | -25.5 | 1.3 | . | . | . | . | . | .
O=C(NNC(=O)c1ccc(Oc2cc(Cl)cc(Cl)c2)o1)c1ccccc1 | 28.3* | . | . | 3.0 | -21.2 | 0.3 | 0.0138* | 0.051* | 0.0299 | 0.0195* | 0.0362* | 0.0117*
SMILES | KCC2 mod | ROMK mod | RAM network inh | S1P3 antag | S1P4 antagonist | S1P4 agonist | KCC2 sec1 | KCC2 bumet counter | KCC2 secondary2 | HEK293 Tl flux | KCC2 retest ouab | HEK293 Tl flux2
O=C(O)CNc1nc(-c2ccccc2)nc2c1oc1ccccc12 | . | 0.881 | . | 2.6 | -2.7 | 0.7 | 0.00656 | 0.00532 | 0.0288 | 0.00775 | 0.0185 | 0.0103
CCN1CCN(C(=S)c2ccc(-c3ccccc3)cc2)CC1 | -1.57 | -0.439 | -0.2 | -10.2 | 5.6 | -0.3 | . | . | . | . | . | .
O=C(Nc1ccc(Cc2ccncc2)cc1)c1ccc(N2CCOCC2)c([N+](=O)[O-])c1 | -5.93* | -3.09 | 0.8 | -0.2 | -3.5 | -0.5 | 0.0089 | ? | ? | 0.00741 | 0.0157* | 0.0105
CCc1ccc(-n2c(SCC(=O)c3ccc4c(c3)NC(=O)CO4)nc3ccccc3c2=O)cc1 | 2.91* | 0.232 | 0.4 | 19.2 | -8.4 | 0.3 | 0.00942 | 0.0116* | 0.0305 | 0.00862* | ? | 0.00937
CC(=O)NC(=S)Nc1ccc([N+](=O)[O-])cc1C | -0.671 | 1.57 | 0.5 | -15.5 | -8.4 | -1.1 | . | . | . | . | . | .
COc1ccc(N2C(=O)CSC(c3ccccc3)C2=O)cc1 (stereo unspecified) | 0.00141 | 0.553 | 1.2 | -8.3 | 15.7 | -1.2 | . | . | . | . | . | .
COc1cc(C(=O)NC(=S)NNC(=O)c2ccc3c(c2)OCO3)cc(OC)c1OC | 5.12* | -0.449 | . | 3.2 | 2.2 | -1.7 | 0.01 | 0.0128* | 0.0325 | ? | ? | 0.0107

High-throughput results from PubChem BioAssay.
